The panel holds about 83,000 compounds, 20% with a hit somewhere; the sample as a whole holds those more often.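 Each cell line was grown in a 96-well plate and treated with one concentration of compound for 48 hours. Values below 10 were considered active.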 The source made the active and inactive calls.
Columns and labels:
Experiment in all cases: NCI-60 one-dose screen, 48 h (100 = growth as untreated, 0 = no growth, -100 = all killed)
Settings in all cases: 10 µM unless noted
NCI-H23 lung = tested on: NCI-H23 lung
NCI-H226 lung = tested on: NCI-H226 lung
NCI-H322M lung = tested on: NCI-H322M lung
HOP-62 NSCLC = tested on: HOP-62 NSCLC
NCI-H460 lung = tested on: NCI-H460 lung
HOP-92 NSCLC = tested on: HOP-92 NSCLC
NCI-H522 lung = tested on: NCI-H522 lung
A549/ATCC NSCLC = tested on: A549/ATCC NSCLC
786-0 renal = tested on: 786-0 renal
COLO 205 colon = tested on: COLO 205 colon
DU-145 prostate = tested on: DU-145 prostate
K-562 leukemia = tested on: K-562 leukemia
MALME-3M melanoma = tested on: MALME-3M melanoma
MDA-MB-231 breast = tested on: MDA-MB-231 breast
RXF 393 renal = tested on: RXF 393 renal
SF-268 CNS = tested on: SF-268 CNS
SF-295 CNS = tested on: SF-295 CNS
SF-539 CNS = tested on: SF-539 CNS
UACC-257 melanoma = tested on: UACC-257 melanoma
M14 melanoma = tested on: M14 melanoma

Measured: growth

CCc1ccc(Oc2c(-c3ccc(OCCc4cccc(C(F)(F)F)c4)cc3O)n[nH]c2C(F)(F)F)cc1
inactive: NCI-H226 lung 52.9% | NCI-H322M lung 76.7% | HOP-62 NSCLC 76.6% | A549/ATCC NSCLC 55.9% | 786-0 renal 91.2% | COLO 205 colon 100% | DU-145 prostate 25.6% | MALME-3M melanoma 48.8% | MDA-MB-231 breast 50.2% | RXF 393 renal 80.7% | SF-268 CNS 47.7% | SF-295 CNS 87.6% | SF-539 CNS 74% | UACC-257 melanoma 56.6% | M14 melanoma 59.1%
active: NCI-H23 lung 4.8% | NCI-H460 lung 2.53% | HOP-92 NSCLC -5.8% | NCI-H522 lung -20.5% | K-562 leukemia 7.94%

O=C(Nc1nc2ccc(F)cc2s1)c1cccnc1Nc1ccc(Cl)cc1Cl
active: NCI-H23 lung 7.18% | NCI-H322M lung 3.83% | NCI-H460 lung 5.22% | HOP-92 NSCLC -6.79% | COLO 205 colon 2.35% | K-562 leukemia 4.08% | MALME-3M melanoma -15.9% | SF-295 CNS 4.3%
inactive: NCI-H226 lung 52.6% | HOP-62 NSCLC 63.5% | NCI-H522 lung 31.8% | A549/ATCC NSCLC 17% | 786-0 renal 45.8% | DU-145 prostate 30% | MDA-MB-231 breast 34.5% | RXF 393 renal 44.4% | SF-268 CNS 28.9% | SF-539 CNS 43.1% | UACC-257 melanoma 28.1% | M14 melanoma 37%

COc1cc(C(=O)c2cnc(-c3cccc4[nH]ccc34)[nH]2)cc(OC)c1OC
active: NCI-H460 lung 2.81% | NCI-H522 lung -7.75% | 786-0 renal 6.82% | COLO 205 colon -36.9% | DU-145 prostate 2.85% | K-562 leukemia 8.88% | MDA-MB-231 breast -3.5% | SF-539 CNS 1.12% | M14 melanoma -6.97%
inactive: NCI-H23 lung 26.4% | NCI-H226 lung 45.7% | NCI-H322M lung 35.3% | HOP-62 NSCLC 33.8% | HOP-92 NSCLC 17.5% | A549/ATCC NSCLC 24.5% | MALME-3M melanoma 60.8% | RXF 393 renal 66.7% | SF-268 CNS 24.5% | SF-295 CNS 21.6% | UACC-257 melanoma 85%

CCn1cnc2c1c(=O)[nH]c(=O)n2CC1CCC(CNS(=O)(=O)c2ccc(OC3CCOCC3)c(F)c2)CC1 (stereo not given)
inactive: NCI-H23 lung 57.5% | NCI-H226 lung 55.7% | NCI-H322M lung 66.7% | HOP-62 NSCLC 36.5% | NCI-H460 lung 72.6% | HOP-92 NSCLC 31% | NCI-H522 lung 39.4% | A549/ATCC NSCLC 54.9% | 786-0 renal 47.4% | COLO 205 colon 45.3% | DU-145 prostate 76.8% | K-562 leukemia 39.2% | MALME-3M melanoma 58.2% | MDA-MB-231 breast 47.8% | RXF 393 renal 53.1% | SF-268 CNS 82.8% | SF-295 CNS 58.5% | SF-539 CNS 54.7% | UACC-257 melanoma 59.8% | M14 melanoma 48.5%

c1ccc(CO[C@H]2CO[C@H]3[C@@H]2OC[C@@H]3Oc2ccc(Nc3ncnc4ccsc34)cc2)cc1
inactive: NCI-H23 lung 62.6% | NCI-H226 lung 80.3% | NCI-H322M lung 93.1% | HOP-62 NSCLC 86.5% | NCI-H460 lung 84.5% | HOP-92 NSCLC 65% | NCI-H522 lung 70.4% | A549/ATCC NSCLC 81.7% | 786-0 renal 87.2% | COLO 205 colon 71.8% | DU-145 prostate 89% | K-562 leukemia 62.1% | MALME-3M melanoma 53.4% | MDA-MB-231 breast 71.7% | RXF 393 renal 83.1% | SF-268 CNS 78% | SF-295 CNS 63.3% | SF-539 CNS 73.1% | UACC-257 melanoma 78% | M14 melanoma 79.5%

O=C(O)CCC(=O)Nc1nnc(-c2ccccc2)s1
inactive: NCI-H23 lung 99.7% | NCI-H226 lung 116% | NCI-H322M lung 105% | HOP-62 NSCLC 94.2% | NCI-H460 lung 104% | HOP-92 NSCLC 93.1% | NCI-H522 lung 80.1% | A549/ATCC NSCLC 102% | 786-0 renal 92.9% | COLO 205 colon 108% | DU-145 prostate 105% | K-562 leukemia 91.7% | MALME-3M melanoma 114% | MDA-MB-231 breast 108% | RXF 393 renal 120% | SF-268 CNS 96.4% | SF-295 CNS 96.9% | SF-539 CNS 102% | UACC-257 melanoma 104% | M14 melanoma 102%

O=C(/C=C/c1ccc([N+](=O)[O-])o1)NNC(=O)c1cc2ccccc2cc1O
active: NCI-H23 lung 6.76% | NCI-H226 lung 0.682% | NCI-H460 lung 9.04% | HOP-92 NSCLC 4.15% | NCI-H522 lung -79.5% | 786-0 renal -23.8% | COLO 205 colon -7.38% | K-562 leukemia 3.48% | MALME-3M melanoma -36.3% | RXF 393 renal -20.8% | SF-268 CNS -3.99% | SF-539 CNS -22.6% | UACC-257 melanoma -16.5% | M14 melanoma -93.3%
inactive: NCI-H322M lung 23.3% | HOP-62 NSCLC 27.5% | A549/ATCC NSCLC 32.4% | DU-145 prostate 11.7% | MDA-MB-231 breast 21% | SF-295 CNS 54.8%

CNC(=O)c1cc(-n2ccc3cc(NC(=O)c4ccc(N5CCOCC5)c(C(F)(F)F)c4)ccc32)ccn1
active: RXF 393 renal -2.7% | SF-295 CNS -3.1%
inactive: NCI-H23 lung 64% | NCI-H226 lung 51.7% | NCI-H322M lung 91.5% | HOP-62 NSCLC 62% | NCI-H460 lung 68.4% | HOP-92 NSCLC 60.5% | NCI-H522 lung 52% | A549/ATCC NSCLC 46.3% | 786-0 renal 47.8% | COLO 205 colon 42.9% | DU-145 prostate 76% | K-562 leukemia 25.5% | MALME-3M melanoma 73.9% | MDA-MB-231 breast 77.7% | SF-268 CNS 88.3% | SF-539 CNS 30.6% | UACC-257 melanoma 84.3% | M14 melanoma 62.4%

COc1cccc2c(=O)c3c(sc12)c(N1CCNCC1)nc1ccccc13
active: NCI-H460 lung -55.1% | K-562 leukemia -25.9%
inactive: NCI-H23 lung 77.3% | NCI-H226 lung 88.2% | NCI-H322M lung 92.8% | HOP-62 NSCLC 81% | HOP-92 NSCLC 51.7% | NCI-H522 lung 77.2% | A549/ATCC NSCLC 48.6% | 786-0 renal 78.9% | COLO 205 colon 30.9% | DU-145 prostate 35.8% | MALME-3M melanoma 104% | MDA-MB-231 breast 53.1% | RXF 393 renal 79.7% | SF-268 CNS 87.9% | SF-295 CNS 102% | SF-539 CNS 69.6% | UACC-257 melanoma 101% | M14 melanoma 81.3%

COc1ccc(-c2nc3sc(-c4ccc(Cl)cc4)cn3n2)cc1
active: NCI-H460 lung -39.3% | A549/ATCC NSCLC -30.3% | 786-0 renal -75.8%
inactive: NCI-H23 lung 58.5% | NCI-H226 lung 50.1% | NCI-H322M lung 17.8% | HOP-62 NSCLC 39.6% | HOP-92 NSCLC 21.5% | NCI-H522 lung 61% | COLO 205 colon 52.5% | DU-145 prostate 80.7% | K-562 leukemia 61.5% | MALME-3M melanoma 50.8% | MDA-MB-231 breast 13.3% | RXF 393 renal 59% | SF-268 CNS 65.1% | SF-295 CNS 24.2% | SF-539 CNS 15.4% | UACC-257 melanoma 84.6% | M14 melanoma 91.1%

CC1=NN(c2ccc(S(=O)(=O)O)cc2)C(=O)C1N=Nc1ccc(-c2ccc(N=Nc3ccc(OS(=O)(=O)c4ccc(C)cc4)cc3)c(S(=O)(=O)O)c2)cc1 (stereo not given)
inactive: NCI-H23 lung 87.4% | NCI-H226 lung 85.7% | NCI-H322M lung 93.4% | HOP-62 NSCLC 93.7% | NCI-H460 lung 96% | HOP-92 NSCLC 41.1% | NCI-H522 lung 77.8% | A549/ATCC NSCLC 99% | 786-0 renal 90.3% | COLO 205 colon 102% | DU-145 prostate 107% | K-562 leukemia 94.4% | MALME-3M melanoma 108% | MDA-MB-231 breast 97.1% | RXF 393 renal 61.7% | SF-268 CNS 100% | SF-295 CNS 77.5% | SF-539 CNS 85.1% | UACC-257 melanoma 104% | M14 melanoma 103%

COC(=O)/C=C1\S/C(=N\Nc2ccc([N+](=O)[O-])cc2[N+](=O)[O-])N(C2CCCCC2)C1=O
inactive: NCI-H23 lung 60% | NCI-H226 lung 80.7% | NCI-H322M lung 99.3% | HOP-62 NSCLC 86.8% | NCI-H460 lung 35.1% | NCI-H522 lung 43.6% | A549/ATCC NSCLC 87.6% | 786-0 renal 61.1% | COLO 205 colon 42.5% | DU-145 prostate 44.2% | K-562 leukemia 17.8% | MALME-3M melanoma 87.5% | MDA-MB-231 breast 59.8% | RXF 393 renal 62% | SF-268 CNS 71% | SF-295 CNS 77.1% | SF-539 CNS 69.2% | UACC-257 melanoma 80.1% | M14 melanoma 78.1%
active: HOP-92 NSCLC 8.36%

Cc1nc2ccccc2c(/C=C/c2ccc(Cl)cc2)c1C(=O)/C=C/c1ccc(C(F)(F)F)cc1
active: NCI-H23 lung -33.4% | NCI-H226 lung -54.7% | NCI-H322M lung -43.3% | HOP-62 NSCLC -62.8% | NCI-H460 lung -75.3% | HOP-92 NSCLC -82.1% | NCI-H522 lung -14.3% | 786-0 renal -85% | COLO 205 colon -44.2% | DU-145 prostate -83.7% | K-562 leukemia -7.8% | MALME-3M melanoma -74.1% | MDA-MB-231 breast -50.5% | RXF 393 renal -85.9% | SF-268 CNS -53.5% | SF-295 CNS -88.2% | SF-539 CNS -90.5% | UACC-257 melanoma -37% | M14 melanoma -38.6%
inactive: A549/ATCC NSCLC 10.5%

O=C(Oc1cccc2ccccc12)Oc1cccc2ccccc12
inactive: NCI-H23 lung 90.9% | NCI-H226 lung 98.5% | NCI-H322M lung 104% | HOP-62 NSCLC 96.1% | NCI-H460 lung 110% | HOP-92 NSCLC 62.8% | NCI-H522 lung 93.8% | A549/ATCC NSCLC 107% | 786-0 renal 110% | COLO 205 colon 127% | DU-145 prostate 104% | K-562 leukemia 103% | MALME-3M melanoma 98% | MDA-MB-231 breast 94.2% | RXF 393 renal 115% | SF-268 CNS 75.3% | SF-295 CNS 109% | SF-539 CNS 101% | UACC-257 melanoma 127% | M14 melanoma 96.2%
